The list is not random: actives were taken first. Their share in the collection is about 9%.
JMJD2A Tudor inh – JMJD2A Tudor domain (human) inhibition; O75164; AlphaScreen JMJD2A-Tudor / H3K4me3 peptide binding; Potency, µM (top dose mostly 114 µM), inactives show top-dose activity change, negative = inhibition, hits mostly inhibitors; 390,000 tested, 4.4% active; also: % is scaled to controls: 0 for no effect and ±100 for the full control effect; nearly all actives have a fitted effect of over 50% in size
HP1b binding inh – inhibitors of HP1-beta chromodomain binding to methylated histone tails | P83916 | AlphaScreen HP1-beta / biotin-H3K9me3 peptide binding | Potency, µM (top dose mostly 114 µM), without a hit: at the highest dose activity change, negative = inhibition, actives largely listed as inhibitors | 390,000 tested, 0.56% active; also: nearly all actives have a fitted effect of over 70% in size
Target sequence (P83916 whole entry, looked up): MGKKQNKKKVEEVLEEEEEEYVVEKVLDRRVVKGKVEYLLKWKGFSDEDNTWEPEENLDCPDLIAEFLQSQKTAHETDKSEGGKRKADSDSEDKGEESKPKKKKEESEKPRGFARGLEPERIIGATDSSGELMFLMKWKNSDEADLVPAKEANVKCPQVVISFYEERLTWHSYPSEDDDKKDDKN
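Compound inhibition of the preformed complex between 50 nM HP1-beta and 50 nM biotinylated H3K9me3 peptide was read by AlphaScreen. Buffer was PBS pH 7.4 with 0.01% Tween-20. Incubations ran 30 min at room temperature, with 10 ug/mL donor/acceptor beads.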
BAZ2B block – BAZ2B (human) inhibition; 360,000 tested, 4.4% active; Q9UIF8; AID 504333; Potency, µM (top dose mostly 114 µM), for the others: top-dose activity change, negative = inhibition, most hits filed as inhibitors; AlphaScreen BAZ2B-H3K14Ac peptide displacement; also: % is scaled to controls: 0 for no effect and ±100 for the full control effect; nearly all actives have a fitted effect of over 60% in size
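Complex of BAZ2B and biotin-H3K14Ac (50 nM apiece) forms over 30 min at RT, then faces library compounds up to 110 uM for another 30 min; AlphaScreen beads added, 20 min dark incubation, luminescence read.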
PLK1 PBD block – inhibitors of human PLK1 polo-box domain binding; P53350; Plk1 PBD binding of FITC phosphopeptide, fluorescence polarization; Potency, µM, without a hit: max response, negative = inhibition, most hits filed as inhibitors; 360,000 tested, 2.8% active; also: series mostly up to about 57 µM; % is scaled to controls: 0 for no effect and ±100 for the full control effect; nearly all actives have a fitted effect of over 65% in size
G9a inh – inhibitors of human histone lysine methyltransferase G9a; G9a H3K9 monomethylation, AlphaScreen, 2 h; Potency, µM (top dose mostly 102 µM), for the others: at the top dose activity, negative = inhibition, actives largely listed as inhibitors; 350,000 tested, 8.8% active; AID 504332; also: % is scaled to controls: 0 for no effect and ±100 for the full control effect; nearly all actives have a fitted effect of over 75% in size
Target sequence (Q96KQ7 913-1193 limits assumed): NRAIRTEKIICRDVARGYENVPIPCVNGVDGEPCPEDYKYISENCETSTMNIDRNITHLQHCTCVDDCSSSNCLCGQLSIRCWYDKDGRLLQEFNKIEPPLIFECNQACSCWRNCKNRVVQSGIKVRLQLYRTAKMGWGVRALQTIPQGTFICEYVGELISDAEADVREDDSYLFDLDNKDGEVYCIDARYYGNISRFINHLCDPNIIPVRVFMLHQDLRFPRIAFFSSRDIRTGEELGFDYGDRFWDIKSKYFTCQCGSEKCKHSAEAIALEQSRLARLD
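Signal arises when biotinylated H3K9 peptide, once monomethylated, bridges streptavidin donor and antibody-captured acceptor beads. Enzyme at 20 nM was preincubated 15 min with test compounds; peptide 500 nM and SAM 20 uM then reacted for 2 h.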
12-LOX inh – blocks human arachidonate 12S-lipoxygenase | AID 1671190 | purified 12hLO, xylenol orange hydroperoxide absorbance | Potency, µM (series often up to 108 µM), for the others: at the highest dose activity change, negative = inhibition, most hits filed as inhibitors | 580,000 tested, 1.1% active; also: % is scaled to controls: 0 for no effect and ±100 for the full control effect
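Purified human 12hLO (150 nM final) in 25 mM Hepes, 0.01% Triton X-100, pH 7.0 was preincubated 15 min at room temperature with compound. Then 40 uM arachidonic acid was added, 30 min. Hydroperoxide was read by Fe-XO absorbance ratio 573/405 nm.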
The depositor's hits bear a star; [ ] = dose if it differs, or a comment. Calls follow the shape of the dose curve; as a rule, active = well fitted curve in the direction sought with a large enough effect; inconclusive = small, poorly fitted or top-dose-only effect, or another doubt; inactive = no such curve, though single readings can be large; an effect the other way counts as inactive or inconclusive. Potency is read from the fitted curve at half-maximal effect.

For O=C(NN=Cc1ccc(O)cc1)C(=O)NN=Cc1ccc(O)cc1 the results were JMJD2A Tudor inh -8%, HP1b binding inh 43%, PLK1 PBD block 2% and 12-LOX inh 2%.
Screening CC(C)CC(c1nnnn1C(C)C)N1CCN(c2cccc(Cl)c2)CC1 (stereo unspecified) returned JMJD2A Tudor inh -1%[11.4 µM], HP1b binding inh 58%, BAZ2B block -13%, PLK1 PBD block -6%, G9a inh -32%[59 µM] and 12-LOX inh 15%.
For COc1ccccc1CNC(=O)N1CCN(S(=O)(=O)c2ccc(C)cc2)CC1 the results were JMJD2A Tudor inh -12%, HP1b binding inh 5%, BAZ2B block 8%, PLK1 PBD block 1%, G9a inh 32% and 12-LOX inh -16%.
For COc1cccc(CNC(=O)C(=O)NCC(c2ccco2)S(=O)(=O)c2ccccc2)c1 (stereo unspecified) the results were JMJD2A Tudor inh -18%, HP1b binding inh -4%, BAZ2B block -5%, G9a inh 3%[59 µM] and 12-LOX inh -15%.
Screening Cc1cc(C)c(S(=O)(=O)N2CCN(C(=O)CC(C)n3nc(C)nc3C)CC2)c(C)c1 (stereo unspecified) returned PLK1 PBD block -1% and 12-LOX inh 2%.
O=C(NCc1ccco1)C12CC3CC(CC(C3)C1)C2 was read as JMJD2A Tudor inh 5%, HP1b binding inh 7%, BAZ2B block 4%, PLK1 PBD block 1%, G9a inh 7%[59 µM] and 12-LOX inh -17%.
`CCN1CCN(C(=O)c2ccc3c(c2)N(Cc2ccc(F)cc2)C(=O)c2ccccc2S3(=O)=O)CC1` gave JMJD2A Tudor inh -22%, HP1b binding inh 15%, BAZ2B block -14%, G9a inh -28%[59 µM] and 12-LOX inh -17%.
`COc1ccc(C2C(C#N)=C(N)Oc3n[nH]c(C)c32)cc1Cn1nc(C)c([N+](=O)[O-])c1C` (stereo unspecified) gave JMJD2A Tudor inh -30%, HP1b binding inh 8%, BAZ2B block -8%, PLK1 PBD block -24%, G9a inh 10µM* and 12-LOX inh 0%.
`CNC(=O)/C(C#N)=C\c1ccc(CNS(=O)(=O)c2ccccc2)o1` gave JMJD2A Tudor inh -10%, HP1b binding inh 9%, BAZ2B block 5%, PLK1 PBD block -11%, G9a inh 19%[59 µM] and 12-LOX inh -26%.
Screening CC(C)CCn1c(=O)c2ccccc2n2c(=S)[nH]nc12 returned JMJD2A Tudor inh 3.5µM*, HP1b binding inh 71µM*, BAZ2B block 45µM*, PLK1 PBD block -16%, G9a inh 1.4µM* and 12-LOX inh inconclusive.
`O=c1oc(-c2cccc([N+](=O)[O-])c2)nc2ccccc12` gave JMJD2A Tudor inh -19%, HP1b binding inh -12%, BAZ2B block -35%, PLK1 PBD block inconclusive, G9a inh 45µM* and 12-LOX inh 0%.
`C/C(=N/NC(=O)CSc1nc2ccccc2n1C)c1ccco1` gave JMJD2A Tudor inh -20%, HP1b binding inh 35%, BAZ2B block -10%, PLK1 PBD block -6% and 12-LOX inh inactive.
`Cc1cccc(NC(=O)Cn2c(=O)oc3ccccc32)n1` gave JMJD2A Tudor inh -12%, HP1b binding inh 51%, BAZ2B block -7%, PLK1 PBD block -1%, G9a inh 11% and 12-LOX inh -24%.
Screening O=C(CSc1n[nH]c(-c2ccncc2)n1)Nc1ccccc1Cl returned JMJD2A Tudor inh -7%, HP1b binding inh 8%, BAZ2B block 7%, PLK1 PBD block -12%, G9a inh 50µM* and 12-LOX inh -8%.
Screening O=C(c1cncc(Br)c1)N1CCN(S(=O)(=O)c2ccccc2C(F)(F)F)CC1 returned JMJD2A Tudor inh inconclusive, HP1b binding inh 3%, BAZ2B block -11%, PLK1 PBD block 21µM*, G9a inh 19% and 12-LOX inh -4%.
For CCNC(=O)COC(=O)C1CCC(=O)N(c2ccc(OC)cc2)C1c1ccc(OC)cc1 (stereo unspecified) the results were JMJD2A Tudor inh -18%, HP1b binding inh 21%, BAZ2B block 31%, PLK1 PBD block -1%, G9a inh -5%[59 µM] and 12-LOX inh -3%.
`Cn1c(=O)n(C)c2cc(NS(=O)(=O)c3ccc(F)cc3)c(NCc3ccccc3)cc21` gave JMJD2A Tudor inh inconclusive, HP1b binding inh -6%, BAZ2B block -37%, G9a inh 11µM* and 12-LOX inh -75%.
Screening O=Cc1cccc(OCc2ccc(Cl)cc2)c1 returned 12-LOX inh 4%.
`Cc1cnc(NC(=O)COc2ccccc2Cl)s1` gave JMJD2A Tudor inh -18%, HP1b binding inh 10%, BAZ2B block 1%, PLK1 PBD block -5%, G9a inh 56µM* and 12-LOX inh 22%.
CCCCCn1c(=O)[nH]c2cc(C(=O)N3CCN(c4cccc(C)c4)C(C)C3)ccc2c1=O (stereo unspecified) was read as JMJD2A Tudor inh -16%, HP1b binding inh 20%, BAZ2B block -1%, G9a inh -2%[59 µM] and 12-LOX inh 0%.
Screening COc1cc([N+](=O)[O-])ccc1NC(=O)CSc1ccccn1 returned BAZ2B block -16% and G9a inh 7%.
Cc1ccc(CNC(=O)CSc2nc3ccccc3[nH]2)cc1 was read as JMJD2A Tudor inh -12%, HP1b binding inh 54%, BAZ2B block -20%, PLK1 PBD block -14%, G9a inh 25µM* and 12-LOX inh 0%.
For Cc1oc(-c2cccs2)nc1CC(=O)N(C)Cc1ccccc1 the results were 12-LOX inh 3%.
Cc1ncccc1C(=O)N1CCCN(S(=O)(=O)c2ccccc2)CCC(=O)NCC1 was read as 12-LOX inh 41%.
Screening Cc1ccccc1-n1c(-c2ccoc2C)n[nH]c1=S returned JMJD2A Tudor inh 7.9µM*, HP1b binding inh 5%, BAZ2B block 0%, PLK1 PBD block -8%, G9a inh 2.2µM* and 12-LOX inh inconclusive.
`c1ccc(C2NCCc3ccccc32)cc1` (stereo unspecified) gave JMJD2A Tudor inh inconclusive, HP1b binding inh 22%, BAZ2B block -1%, PLK1 PBD block 27µM*, G9a inh -5% and 12-LOX inh -8%.
Cn1cc(Cl)c(C(=O)NNC(=S)NCc2ccco2)n1 was read as JMJD2A Tudor inh -25%, HP1b binding inh -5%, BAZ2B block 9%, PLK1 PBD block 27µM*, G9a inh 40µM* and 12-LOX inh -1%.
Screening Cc1ccc(-c2nnc(NC(=O)c3ccco3)s2)cc1 returned JMJD2A Tudor inh 4%, HP1b binding inh 5%, BAZ2B block 0%, PLK1 PBD block -29%, G9a inh inconclusive and 12-LOX inh 0%.

Assay outcomes (PubChem)
